Measured values as given in publication PMC4631838.

How the values were obtained:
Test in all cases: cross-link between two proteins; cross-linking mass spectrometry
[1] = target: DNA-directed RNA polymerase II subunit RPB3 (UniProt P16370)
[2] = target: DNA-directed RNA polymerases I, II, and III subunit RPABC2 (UniProt P20435)
[3] = target: DNA-directed RNA polymerase II subunit RPB11 (UniProt P38902)
[4] = target: DNA-directed RNA polymerase II subunit RPB9 (UniProt P27999)
[5] = target: DNA-directed RNA polymerases I, II, and III subunit RPABC1 (UniProt P20434)
DNA-directed RNA polymerases I, II, and III subunit RPABC1, sequence (P20434 whole entry): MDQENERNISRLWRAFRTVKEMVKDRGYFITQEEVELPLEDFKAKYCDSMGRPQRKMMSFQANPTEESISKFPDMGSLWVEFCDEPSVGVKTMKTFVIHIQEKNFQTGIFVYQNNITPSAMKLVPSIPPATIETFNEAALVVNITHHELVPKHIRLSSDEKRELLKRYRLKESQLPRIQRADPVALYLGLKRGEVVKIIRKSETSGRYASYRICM

[6] = target: DNA-directed RNA polymerases I, II, and III subunit RPABC3 (UniProt P20436)
DNA-directed RNA polymerases I, II, and III subunit RPABC3, sequence (P20436 whole entry): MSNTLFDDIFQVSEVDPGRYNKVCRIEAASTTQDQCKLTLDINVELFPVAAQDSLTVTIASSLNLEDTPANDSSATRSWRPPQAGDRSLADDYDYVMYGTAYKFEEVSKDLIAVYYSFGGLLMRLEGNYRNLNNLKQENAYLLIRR

[7] = target: DNA-directed RNA polymerase II subunit RPB7 (UniProt P34087)
DNA-directed RNA polymerase II subunit RPB7, sequence (P34087 whole entry): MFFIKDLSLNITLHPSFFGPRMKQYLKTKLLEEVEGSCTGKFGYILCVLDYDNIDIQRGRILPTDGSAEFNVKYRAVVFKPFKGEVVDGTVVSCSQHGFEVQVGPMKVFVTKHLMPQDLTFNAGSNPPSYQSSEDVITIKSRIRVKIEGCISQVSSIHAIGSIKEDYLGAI

DNA-directed RNA polymerase II subunit RPB1, P04050, sequence (P04050 whole entry): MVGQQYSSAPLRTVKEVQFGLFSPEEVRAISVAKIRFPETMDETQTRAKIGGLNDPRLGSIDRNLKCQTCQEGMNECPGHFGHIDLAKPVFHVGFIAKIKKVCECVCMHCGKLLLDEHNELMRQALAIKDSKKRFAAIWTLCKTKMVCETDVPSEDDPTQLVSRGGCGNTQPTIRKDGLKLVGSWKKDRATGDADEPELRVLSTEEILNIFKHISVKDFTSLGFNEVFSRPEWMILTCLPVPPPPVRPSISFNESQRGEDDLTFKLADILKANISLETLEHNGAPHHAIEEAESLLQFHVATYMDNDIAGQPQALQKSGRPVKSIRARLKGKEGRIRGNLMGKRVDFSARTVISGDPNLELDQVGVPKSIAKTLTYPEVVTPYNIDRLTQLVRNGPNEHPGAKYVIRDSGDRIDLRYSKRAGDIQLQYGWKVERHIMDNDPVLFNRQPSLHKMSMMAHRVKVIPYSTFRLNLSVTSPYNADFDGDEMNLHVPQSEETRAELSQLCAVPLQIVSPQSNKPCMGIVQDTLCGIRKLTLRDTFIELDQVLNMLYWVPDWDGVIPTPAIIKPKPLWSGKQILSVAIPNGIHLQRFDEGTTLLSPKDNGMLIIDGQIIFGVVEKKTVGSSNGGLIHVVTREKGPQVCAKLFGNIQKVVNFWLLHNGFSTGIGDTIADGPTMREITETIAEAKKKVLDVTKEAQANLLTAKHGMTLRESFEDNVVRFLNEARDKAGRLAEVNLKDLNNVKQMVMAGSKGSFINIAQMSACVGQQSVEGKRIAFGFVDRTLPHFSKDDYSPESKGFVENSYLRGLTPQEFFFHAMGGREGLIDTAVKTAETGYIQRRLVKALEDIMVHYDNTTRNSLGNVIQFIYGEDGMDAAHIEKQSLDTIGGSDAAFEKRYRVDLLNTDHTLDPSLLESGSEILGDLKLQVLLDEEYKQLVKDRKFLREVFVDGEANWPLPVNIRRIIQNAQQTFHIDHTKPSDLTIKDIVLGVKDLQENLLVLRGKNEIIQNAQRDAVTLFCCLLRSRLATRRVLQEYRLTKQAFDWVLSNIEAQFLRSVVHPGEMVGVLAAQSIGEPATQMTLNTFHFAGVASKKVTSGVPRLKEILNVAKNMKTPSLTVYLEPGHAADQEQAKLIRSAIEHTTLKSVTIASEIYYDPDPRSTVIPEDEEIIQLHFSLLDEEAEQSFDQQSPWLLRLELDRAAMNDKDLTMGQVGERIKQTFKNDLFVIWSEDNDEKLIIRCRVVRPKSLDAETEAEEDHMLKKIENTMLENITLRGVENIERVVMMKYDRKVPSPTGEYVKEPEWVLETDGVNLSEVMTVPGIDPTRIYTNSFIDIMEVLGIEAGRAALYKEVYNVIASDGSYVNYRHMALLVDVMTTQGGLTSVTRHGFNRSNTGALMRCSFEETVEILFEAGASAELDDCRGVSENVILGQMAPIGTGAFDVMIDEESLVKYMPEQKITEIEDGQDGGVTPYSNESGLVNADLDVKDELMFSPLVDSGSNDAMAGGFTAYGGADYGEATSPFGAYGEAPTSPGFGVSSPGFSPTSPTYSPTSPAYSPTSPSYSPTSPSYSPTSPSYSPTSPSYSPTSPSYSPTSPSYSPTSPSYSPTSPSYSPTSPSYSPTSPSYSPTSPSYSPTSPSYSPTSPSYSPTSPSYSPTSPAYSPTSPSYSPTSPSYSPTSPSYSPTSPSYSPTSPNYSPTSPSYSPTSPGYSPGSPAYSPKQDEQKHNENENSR
DNA-directed RNA polymerases I, II, and III subunit RPABC2, sequence (P20435 whole entry): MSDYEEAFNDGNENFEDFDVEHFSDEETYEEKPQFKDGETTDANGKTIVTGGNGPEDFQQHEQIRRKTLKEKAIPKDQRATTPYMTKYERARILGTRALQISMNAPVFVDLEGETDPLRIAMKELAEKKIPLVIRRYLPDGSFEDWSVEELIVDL
DNA-directed RNA polymerase II subunit RPB3, sequence (P16370 whole entry): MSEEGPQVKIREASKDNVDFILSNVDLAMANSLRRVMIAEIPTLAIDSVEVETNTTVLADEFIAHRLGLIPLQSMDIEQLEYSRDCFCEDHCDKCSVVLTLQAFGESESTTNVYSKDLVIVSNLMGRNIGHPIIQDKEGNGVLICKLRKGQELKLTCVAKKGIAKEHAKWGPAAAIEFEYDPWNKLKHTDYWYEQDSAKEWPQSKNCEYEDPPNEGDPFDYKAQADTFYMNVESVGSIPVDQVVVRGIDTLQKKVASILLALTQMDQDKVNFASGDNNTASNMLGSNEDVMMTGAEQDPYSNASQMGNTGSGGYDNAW
DNA-directed RNA polymerase II subunit RPB9, sequence (P27999 whole entry): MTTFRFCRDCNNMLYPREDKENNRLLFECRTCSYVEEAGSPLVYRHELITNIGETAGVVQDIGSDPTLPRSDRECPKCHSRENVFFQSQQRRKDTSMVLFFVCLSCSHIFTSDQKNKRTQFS
DNA-directed RNA polymerase II subunit RPB11, sequence (P38902 whole entry): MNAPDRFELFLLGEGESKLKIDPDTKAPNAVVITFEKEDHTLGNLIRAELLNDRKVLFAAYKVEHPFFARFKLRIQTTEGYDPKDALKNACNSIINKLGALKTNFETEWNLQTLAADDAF
DNA-directed RNA polymerase II subunit RPB2, P08518, sequence (P08518 whole entry): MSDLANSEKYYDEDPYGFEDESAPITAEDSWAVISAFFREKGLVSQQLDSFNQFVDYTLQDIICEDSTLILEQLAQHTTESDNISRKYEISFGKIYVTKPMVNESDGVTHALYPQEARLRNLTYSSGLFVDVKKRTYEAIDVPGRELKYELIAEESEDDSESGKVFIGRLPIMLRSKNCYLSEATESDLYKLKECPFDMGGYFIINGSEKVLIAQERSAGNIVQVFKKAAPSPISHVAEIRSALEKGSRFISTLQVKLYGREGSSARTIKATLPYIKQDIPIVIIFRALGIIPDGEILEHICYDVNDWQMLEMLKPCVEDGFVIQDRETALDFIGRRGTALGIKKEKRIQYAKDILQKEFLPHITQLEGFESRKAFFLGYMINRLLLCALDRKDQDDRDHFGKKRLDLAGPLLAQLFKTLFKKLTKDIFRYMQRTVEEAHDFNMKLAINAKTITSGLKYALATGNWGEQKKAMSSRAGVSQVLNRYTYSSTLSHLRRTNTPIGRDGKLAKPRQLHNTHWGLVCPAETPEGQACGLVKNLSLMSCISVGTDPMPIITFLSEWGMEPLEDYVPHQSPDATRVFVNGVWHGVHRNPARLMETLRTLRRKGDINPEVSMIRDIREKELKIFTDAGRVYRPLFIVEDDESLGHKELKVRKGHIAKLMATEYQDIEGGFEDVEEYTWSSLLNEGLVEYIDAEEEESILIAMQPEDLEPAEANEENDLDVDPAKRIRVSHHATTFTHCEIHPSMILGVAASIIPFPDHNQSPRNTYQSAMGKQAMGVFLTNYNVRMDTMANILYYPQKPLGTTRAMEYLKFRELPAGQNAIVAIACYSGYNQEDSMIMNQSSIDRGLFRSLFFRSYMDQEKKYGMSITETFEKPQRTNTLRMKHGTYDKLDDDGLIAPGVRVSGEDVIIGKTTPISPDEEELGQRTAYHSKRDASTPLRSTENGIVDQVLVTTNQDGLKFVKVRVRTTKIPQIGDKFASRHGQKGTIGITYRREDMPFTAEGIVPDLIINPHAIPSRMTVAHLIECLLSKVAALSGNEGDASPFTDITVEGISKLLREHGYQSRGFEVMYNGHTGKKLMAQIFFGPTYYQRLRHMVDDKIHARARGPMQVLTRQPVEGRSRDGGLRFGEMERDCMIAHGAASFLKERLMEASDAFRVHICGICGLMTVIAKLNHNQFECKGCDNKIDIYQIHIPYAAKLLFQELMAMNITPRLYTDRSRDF

**Q.** Which “listed as a hit” value [1] does the source give for “DNA-directed RNA polymerase II subunit RPB2, P08518” here?
**A.** yes

**Q.** How did the “listed as a hit” value [2] turn out when “DNA-directed RNA polymerases I, II, and III subunit RPABC1, P20434” was run?
**A.** yes

**Q.** How did the “listed as a hit” value [3] turn out when “DNA-directed RNA polymerase II subunit RPB1, P04050” was run?
**A.** yes

**Q.** And the “listed as a hit” value [4]?
**A.** yes

**Q.** And the “listed as a hit” value [5]?
**A.** yes

**Q.** And the “listed as a hit” value [2]?
**A.** yes

**Q.** What about the “listed as a hit” value [6] of the same substance?
**A.** yes

**Q.** With “DNA-directed RNA polymerase II subunit RPB4, P20433” as the substance, how does the “listed as a hit” value [7] read?
**A.** yes
